Where “and” joins values, the source holds several entries; their conditions need not be identical. Identical values can stand only once. Like-named read-outs stand apart in the source and are kept apart here.
Assays:
TNIK = details: concentration: 1 μM, replicates: in singlicate; n = 1
TNK1 = details: concentration: 1 μM, replicates: in singlicate; n = 1
TNK2 = details: n = 1
TNNI3K = details: n = 1
TRKA = test system: T1, TRKA; details: concentration: 1 μM, replicates: in singlicate; n = 1
T1 construct: gene NTRK1

TRKB = details: n = 1
TRKC = test system: T2, TRKC; details: n = 1
T2 construct: gene NTRK3

TRPM6 = details: n = 1
TSSK1B = details: n = 1
TSSK3 = details: n = 1
[1] = concentration: 1 μM, replicates: in singlicate
[2] = concentration: 1 μM,replicates: in singlicate, 1 µM
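Further: KINOMEscan kinase panel screen.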

Compound	%Inh (TNIK)	%Inh (TNK1)	%Inh (TNK2; [1])	%Inh (TNNI3K; [1])	%Inh (TRKA)	%Inh (TRKB; [1])	%Inh (TRKC; [1])	%Inh (TRPM6; [1])	%Inh (TSSK1B; [1])	%Inh (TSSK3; [1])	%Inh (TNK2; [2])	%Inh (TNNI3K; [2])	%Inh (TRKB; [2])	%Inh (TRKC; [2])	%Inh (TRPM6; [2])	%Inh (TSSK1B; [2])	%Inh (TSSK3; [2])
O=C(Nc1n[nH]c2cc(-c3cccc(F)c3F)ccc12)C1CC1 [SB-733894]	72%	10%	2%	0%	38%	11%	34%	0%	0%	0%							
COc1ccc(C2=C(Nc3cccc(C(=O)O)c3)C(=O)NC2=O)cc1 [SB-390765]	0%	5%	6%	0%	47%	0%	22%	0%	8%	0%							
O=C(Nc1n[nH]c2nc(-c3nccs3)c(Br)cc12)C1CCCC1 [SB-742609]	1%	2%	4%	6%	0%	59%	24%	0%	8%	0%							
C[C@@H]1CCCCN1c1cc(-c2ccc3c(N)n[nH]c3c2)nc(N)n1 [GSK2258759]	0%	0%	18%	0%	0%	0%	0%	16%	0%	2%							
O=C(Nc1ccccc1)Nc1cccc(Oc2ccc3nccn3n2)c1	7%	23%	0%	0%	0%	0%	27%	0%	0%	0%							
COc1cc2ncnc(Nc3ccc4nc(-c5ccccc5)[nH]c4c3)c2cc1OC.Cl [GW282450]	0%	0%	9%	14%	48%	0%	0%	38%	0%	21%							
CSc1nn2c(=O)cc(N3CCOCC3)nc2n1Cc1cccc(C(F)(F)F)c1C [GSK2363608]	0%	0%			0%						17% and 30%	1% and 10%	0% and 3%	0% and 11%	22% and 0%	18% and 77%	18% and 6%
CC(C)(C)c1ccc(C(=O)Nc2cn3cc(-c4cccnc4)ccc3n2)cc1	25%	0%	17%	0%	10%	11%	1%	0%	0%	0%							
Cc1cc(-c2ccc3c(c2)CC[C@@H](N[C@@H](C)c2ccccc2)C3)cnc1N.Cl [GW412617]	45%	0%	12%	27%	82%	10%	8%	16%	37%	19%							
Cn1ccc2ncnc(Oc3cccc(C(=O)Nc4ccccc4)c3)c21	16%	3%	9%	1%	21%	0%	0%	0%	9%	0%							
Clc1cc(Cl)cc(Nc2ccnc(Nc3cc(Cl)cc(Cl)c3)n2)c1 [GSK175726]	0%	0%	12%	6%	19%	0%	0%	0%	0%	10%							
COc1ccccc1-c1ccc2c(NC(=O)C3CC3)n[nH]c2n1 [SB-711239]	0%	4%	8%	14%	24%	0%	20%	0%	0%	21%							
O=c1cc(N2CCOCC2)nc2n(Cc3cccc(Cl)c3Cl)ccn12 [GSK2286295]	0%	8%	12%	13%	0%	0%	0%	25%	0%	47%							
Cc1cccc(-c2nc(-c3ccc(S(C)(=O)=O)cc3)sc2-c2ccnc(NCCc3ccccc3)c2)c1	10%	0%	0%	0%	0%	0%	15%	0%	0%	0%							
COc1cc(Nc2nccc(N3CCC(NC(=O)Nc4cc(C)ccc4C)C3)n2)cc(OC)c1OC (stereo not drawn) [GSK1379762]	0%	14%	15%	0%	18%	0%	20%	0%	7%	21%							
CC1=C(C(=O)Nc2cc3cn[nH]c3cc2F)C(c2ccc(C(F)(F)F)cc2)CC(=O)N1 (stereo not drawn) [GSK429286]	0%	0%	15%	3%	0%	0%	0%	0%	13%	14%							
COc1cccc(NC(=O)NC2CCN(c3ccnc(Nc4ccc(F)cc4)n3)C2)c1 (stereo not drawn) [GSK1379721]	0%	0%	0%	2%	42%	59%	80%	26%	9%	23%							
Cc1ccc(-c2cc(-c3c[nH]nc3-c3ccccn3)ccn2)cc1 [GW684088]	90.2%	19%	12%	0%	18%	22%	40%	0%	0%	10%							

Compound	%Inh (TNIK)	%Inh (TNK1)	%Inh (TNK2; [1])	%Inh (TNNI3K; [1])	%Inh (TRKA)	%Inh (TRKB; [1])	%Inh (TRKC; [1])	%Inh (TRPM6; [1])	%Inh (TSSK1B; [1])	%Inh (TSSK3; [1])	%Inh (TNK2; [2])	%Inh (TNNI3K; [2])	%Inh (TRKB; [2])	%Inh (TRKC; [2])	%Inh (TRPM6; [2])	%Inh (TSSK1B; [2])	%Inh (TSSK3; [2])
Cl.O=C(Nc1cccc(-c2nn3ncccc3c2-c2ccnc(Nc3cccnc3)n2)c1)c1c(F)cccc1F [GSK312879]	1%	49%	13%	0%	0%	30%	7%	28%	27%	9%							
Cc1cc(N2Cc3ccccc3C2)nc(Nc2ccc(S(=O)(=O)N3CCOCC3)cc2)n1.Cl [GSK1669917]	0%	0%	7%	0%	0%	0%	0%	9%	0%	8%							
Fc1cccc(COc2nnc(-c3ccc4c(c3)CCO4)o2)c1	14%	0%	0%	0%	24%	0%	48%	0%	0%	0%							
Cc1ccccc1-n1cnc2c(N)ncnc21 [SKF-97510]	0%	0%	7%	0%	0%	0%	0%	66%	0%	0%							
COc1cc2nccc(Nc3ccc(NC(=O)c4ccc(C)cc4)c(O)c3)c2cc1OC.Cl [GW440132]	0%	26%	48%	4%	36%	0%	0%	5%	3%	18%							
Cc1ccc(NC(=O)Nc2cccc(Cl)c2)cc1-c1ccc(C(=O)Nc2ccncc2)cc1 [GSK1398468]	0%	0%	12%	64%	0%	0%	6%	0%	0%	8%							
CN(C)CCN(C)C(=O)c1cc(-c2ccncc2)c(-c2ccc(Cl)c(O)c2)o1.Cl.Cl [SB-710397]	51%	2%	0%	17%	0%	43%	35%	27%	24%	24%							
Cc1ccc(C(=O)Nc2ccc(Nc3ccnc4cc(-c5ccccn5)ccc34)cc2O)cc1.Cl [GW440146]	0%	45%	95.3%	0%	7%	0%	34%	57%	34%	13%							
Cc1c(O)cccc1Nc1ccnc2ccc(C(F)(F)F)cc12.Cl [GW466413]	0%	0%	17%	0%	9%	0%	31%	0%	0%	1%							
Nc1ncnc2[nH]c(-c3ccccc3)nc12 [AH5015]	1%	0%	24%	11%	0%	45%	26%	4%	9%	7%							
CS(=O)(=O)c1ccc(-c2c(-c3ncn[nH]3)sc(N3CCOCC3)c2C#N)cc1	20%	55%	17%	0%	13%	0%	0%	0%	29%	5%							
Cc1nnc(-c2ccc3occ(-c4ccc(S(C)=O)cc4)c3c2)[nH]1 (stereo not drawn)	5%	0%	0%	15%	28%	0%	43%	1%	0%	2%							
O=S(=O)(c1ccc(-c2ccnc3[nH]ccc23)cc1)N1CCCC1 [GSK846226]	0%	0%	9%	3%	69%	0%	0%	26%	10%	18%							
COC(=O)c1c(-c2ccccc2)c2cc(OC)ccc2c(=O)n1Cc1ccccc1	1%	0%	0%	0%	0%	0%	0%	11%	10%	0%							
Cc1csc(-c2nc(Nc3ccncc3)c3ccccc3n2)n1 [GW869640]	50%	21%	0%	18%	44%	12%	22%	44%	0%	23%							
CC(=O)Nc1nc2cnc(Nc3cc(NC(=O)c4cccc(CCC#N)c4)ccc3C)nc2s1	7%	0%	9%	7%	0%	6%	5%	3%	2%	0%							
COc1ccc2nc(-c3cccc(C)n3)nc(Nc3ccncc3)c2c1 [GSK204919]	9%	0%	15%	16%	0%	0%	0%	0%	0%	14%							
COc1ccc(CNC(=O)NC2CCN(c3ccnc(Nc4cc(OC)c(OC)c(OC)c4)n3)C2)cc1 (stereo not drawn) [GSK1379748]	0%	0%	4%	10%	73%	23%	40%	18%	0%	10%							

Source: PMC5540273 (PLoS ONE, 2017)
